Measurements: PubChem BioAssay AID720690 (Broad Institute, 2013)
Entries with a potency or affinity are not part of this list. A number with no mark means an inactive call.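 How the source made its calls: active means every repeat run showing a signal drop whose fitted half-maximal concentration is at most twice the top tested concentration; inconclusive means repeat runs disagree, or flat partial drop, or poor fit; inactive means the rest.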

test: HEK293T cytotoxicity, dose response, cytotoxicity control for miR-122 modulator project, cell-based, activator set, cherry-pick (AID 720690); settings: HEK293T viability, CellTiter-Glo luminescence, 48 h; series mostly up to 26 µM; activity change, negative = cytotoxicity: at the top concentration;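 further: 0% = neutral control wells and -100% = MG132 cytotoxic control wells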

Row | Compound | activity change, negative = cytotoxicity
1 | CN1C(=O)c2cc(NS(=O)(=O)c3ccc(Cl)cc3)ccc2OC[C@H]2O[C@H](CC(=O)N3CCc4ccccc4C3)CC[C@@H]21 | -15.6%
2 | CN1C(=O)c2cc(NC(=O)c3ccc4c(c3)OCO4)ccc2OC[C@H]2O[C@H](CC(=O)O)CC[C@@H]21 | 1.22%
3 | Cc1onc(-c2ccccc2)c1C(=O)NCc1ccccn1 | -9.52%
4 | COCCNC(=O)C[C@H]1CC[C@@H]2[C@@H](COc3ccc(NS(=O)(=O)c4ccc(Cl)cc4)cc3C(=O)N2C)O1 | -14.5%
5 | COc1cccc(CNC(=O)C[C@@H]2CC[C@H]3[C@H](COc4ccc(NC(C)=O)cc4C(=O)N3C)O2)c1 | -3.81%
6 | COCC(=O)N(C)C[C@H]1[C@H](c2ccccc2)[C@@H](CO)N1C(=O)NC(C)C | -5.13%
7 | Cc1cccc(NC(=O)c2sc3nc(-c4ccc(F)cc4)cn3c2C)n1 | -7.21%
8 | COc1cccc(C(=O)Nc2ccc3c(c2)C(=O)N(C)[C@H]2CC[C@H](CC(=O)NCc4ccc(F)cc4)O[C@H]2CO3)c1 | -30.3%
9 | CNC(=O)C[C@@H]1CC[C@@H]2[C@@H](COc3ccc(NC(=O)Cc4cccs4)cc3C(=O)N2C)O1 | 11.6%
10 | CCC(=O)N1C[C@H]2[C@@H](c3ccccc31)[C@H](CO)N2Cc1cc(F)ccc1F | 12.3%
11 | N#Cc1cccc(NC(=O)Nc2cccs2)c1 | -33.5%
12 | CC(=O)c1cccc(S(=O)(=O)NCC2CCCCC2)c1 | 14.5%
13 | CCCNC(=O)Nc1ccc2c(c1)OC[C@@H](C)N(CCC)C[C@H](C)[C@H](OC)CN(C)C2=O | -5.94%
14 | C[C@@H]1CN([C@@H](C)CO)S(=O)(=O)c2ccc(-c3ccccc3)cc2O[C@@H]1CN(C)C(=O)c1ccc2c(c1)OCO2 | -29.4%
15 | Cc1ccc(C2CC(C(F)(F)F)n3nc(C(=O)NCc4ccco4)cc3N2)cc1 (stereo unspecified) | 5.97%
16 | Cc1cccc(NC(=O)Nc2ccc3c(c2)C(=O)N(C)[C@@H]2CC[C@H](CC(=O)NCc4ccccc4Cl)O[C@H]2CO3)c1 | -6.91%
17 | CCS(=O)(=O)Nc1ccc2c(c1)C(=O)N(C)[C@@H]1CC[C@@H](CC(=O)NCCCN3CCOCC3)O[C@@H]1CO2 | -12.1%
18 | COc1ccc(S(=O)(=O)Nc2cc(C)cc(C)n2)c2ccccc12 | 16.4%
19 | Cc1ccnc(Nc2nc(-c3c(C)nc4sccn34)cs2)c1 | -39.7%
20 | CN(C)CCCNC(=O)C[C@@H]1CC[C@H]2[C@H](COc3ccc(NC(=O)c4cccc(F)c4)cc3C(=O)N2C)O1 | -0.212% [at 23.5 µM]
21 | CNC(=O)C[C@@H]1CC[C@@H]2[C@H](COc3ccc(NC(=O)Nc4cccc(C)c4)cc3C(=O)N2C)O1 | 7.34%
22 | CN1C(=O)c2cc(NC(=O)c3cccs3)ccc2OC[C@@H]2O[C@@H](CC(=O)O)CC[C@@H]21 | -5.79%
23 | C/C=C/c1ccc([C@@H]2[C@@H](CO)N(C(C)=O)[C@@H]2CN(C)C(=O)c2ccccn2)cc1 | -11.1%
24 | C[C@@H]1CN([C@@H](C)CO)S(=O)(=O)c2ccc(/C=C/c3ccccc3)cc2O[C@@H]1CN(C)C(=O)c1cccnc1 | -12.1%
25 | COCC(=O)Nc1ccc2c(c1)C(=O)N(C)[C@@H]1CC[C@@H](CC(=O)NC3CCCC3)O[C@@H]1CO2 | 3.21% [at 23.5 µM]
26 | CN1C(=O)c2cc(NC(=O)c3ccc(F)cc3)ccc2OC[C@@H]2O[C@@H](CC(=O)O)CC[C@@H]21 | 11%
